# In the supplement of paper PMC4466140:
# B1: unnamed (peptide)
# chain: TKIRRRPQQPLTDFT
# B2: unnamed (peptide)
# chain: RSRRSSFAYPQQVAI
# B3: unnamed (peptide)
# chain: KFIPSRPAPKPPSSA
# B4: unnamed (peptide)
# chain: RLSRLLLSLPPESFT
# Target: AgAbp1
# Assay: SPOT peptide array binding signal intensity (averaged, normalized) (arbitrary units (background-subtracted, floor 0; scale differs between SH3 domains)); higher = stronger binding of the SH3 domain to the peptide
# Experimental: (§1)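 GST-tagged SH3 domains from S. cerevisiae (Sc), A. gossypii (Ag), C. albicans (Ca) and S. pombe (Sp) were incubated at 10 ug/ml overnight at 4 C on cellulose SPOT membranes carrying 292 synthetic 15-mer peptides mined from the S. cerevisiae proteome (cysteines replaced by serines). Binding was detected with anti-GST antibody, HRP secondary and chemiluminescence, quantified with Genespotter, and reported as normalized spot intensities averaged over biological replicates.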
row,Binder,SPOT peptide array binding signal intensity
1,B1,21
2,B3,1640
3,B4,21.5

# Target: AgBbc1
# Assay: as above
# Experimental: as §1
row,Binder,SPOT peptide array binding signal intensity
1,B1,109
2,B3,1210
3,B4,5.5

# Target: AgBem1-D1
# Assay: as above
# Experimental: as §1
row,Binder,SPOT peptide array binding signal intensity
1,B1,32
2,B3,98
3,B4,356

# Target: AgBzz1-D1
# Assay: as above
# Experimental: as §1
row,Binder,SPOT peptide array binding signal intensity
1,B1,42.5
2,B3,70
3,B4,101

# Target: AgBzz1-D2
# Assay: as above
# Experimental: as §1
row,Binder,SPOT peptide array binding signal intensity
1,B1,82
2,B3,69.5
3,B4,145

# Target: AgCyk3
# Assay: as above
# Experimental: as §1
row,Binder,SPOT peptide array binding signal intensity
1,B1,2
2,B3,≤ 0
3,B4,2

# Target: AgFus1
# Assay: as above
# Experimental: as §1
row,Binder,SPOT peptide array binding signal intensity
1,B1,150
2,B3,≤ 0
3,B4,878

# Target: AgHof1
# Assay: as above
# Experimental: as §1
row,Binder,SPOT peptide array binding signal intensity
1,B1,39.8
2,B3,26.2
3,B4,96.5

# Target: AgHse1
# Assay: as above
# Experimental: as §1
row,Binder,SPOT peptide array binding signal intensity
1,B1,61.5
2,B3,37
3,B4,1240

# Target: AgLsb1
# Assay: as above
# Experimental: as §1
row,Binder,SPOT peptide array binding signal intensity
1,B1,22
2,B3,674
3,B4,17.8

# Target: AgLsb4
# Assay: as above
# Experimental: as §1
row,Binder,SPOT peptide array binding signal intensity
1,B1,18
2,B3,30.5
3,B4,108

# Target: AgMyo5
# Assay: as above
# Experimental: as §1
row,Binder,SPOT peptide array binding signal intensity
1,B1,0.5
2,B3,1380
3,B4,≤ 0

# Target: AgNbp2
# Assay: as above
# Experimental: as §1
row,Binder,SPOT peptide array binding signal intensity
1,B1,6
2,B3,11400
3,B4,47.5

# Target: AgRvs167
# Assay: as above
# Experimental: as §1
row,Binder,SPOT peptide array binding signal intensity
1,B1,2.33
2,B3,5.5
3,B4,6.5

# Target: AgSho1
# Assay: as above
# Experimental: as §1
row,Binder,SPOT peptide array binding signal intensity
1,B1,3
2,B3,≤ 0
3,B4,70

# Target: AgSla1-D1-D2
# Assay: as above
# Experimental: as §1
row,Binder,SPOT peptide array binding signal intensity
1,B1,12.5
2,B3,51
3,B4,85

# Target: AgSla1-D3
# Assay: as above
# Experimental: as §1
row,Binder,SPOT peptide array binding signal intensity
1,B1,3.5
2,B3,1
3,B4,5.5

# Target: CaAbp1-D1
# Assay: as above
# Experimental: as §1
row,Binder,SPOT peptide array binding signal intensity
1,B1,276
2,B3,1850
3,B4,152

# Target: CaAbp1-D2
# Assay: as above
# Experimental: as §1
row,Binder,SPOT peptide array binding signal intensity
1,B1,158
2,B3,1020
3,B4,48

# Target: CaBbc1
# Assay: as above
# Experimental: as §1
row,Binder,SPOT peptide array binding signal intensity
1,B1,518
2,B3,1910
3,B4,73.5

# Target: CaBem1-D1
# Assay: as above
# Experimental: as §1
row,Binder,SPOT peptide array binding signal intensity
1,B1,13
2,B3,1550
3,B4,1

# Target: CaBzz1-D1
# Assay: as above
# Experimental: as §1
row,Binder,SPOT peptide array binding signal intensity
1,B1,137
2,B3,1780
3,B4,46

# Target: CaBzz1-D2
# Assay: as above
# Experimental: as §1
row,Binder,SPOT peptide array binding signal intensity
1,B1,147
2,B3,1310
3,B4,138

# Target: CaCyk3
# Assay: as above
# Experimental: as §1
row,Binder,SPOT peptide array binding signal intensity
1,B1,76
2,B3,46
3,B4,17

# Target: CaFus1
# Assay: as above
# Experimental: as §1
row,Binder,SPOT peptide array binding signal intensity
1,B1,338
2,B3,75
3,B4,3850

# Target: CaHof1
# Assay: as above
# Experimental: as §1
row,Binder,SPOT peptide array binding signal intensity
1,B1,0.25
2,B3,≤ 0
3,B4,0.5

# Target: CaHse1
# Assay: as above
# Experimental: as §1
row,Binder,SPOT peptide array binding signal intensity
1,B1,6.5
2,B3,2.25
3,B4,33.5

# Target: CaLsb1
# Assay: as above
# Experimental: as §1
row,Binder,SPOT peptide array binding signal intensity
1,B1,≤ 0
2,B3,≤ 0
3,B4,1.5

# Target: CaLsb4
# Assay: as above
# Experimental: as §1
row,Binder,SPOT peptide array binding signal intensity
1,B1,22.5
2,B3,190
3,B4,37.5

# Target: CaMyo5
# Assay: as above
# Experimental: as §1
row,Binder,SPOT peptide array binding signal intensity
1,B1,1.5
2,B3,24
3,B4,28

# Target: CaNbp2
# Assay: as above
# Experimental: as §1
row,Binder,SPOT peptide array binding signal intensity
1,B1,48.5
2,B4,287

# Target: CaRvs167
# Assay: as above
# Experimental: as §1
row,Binder,SPOT peptide array binding signal intensity
1,B1,2.67
2,B4,64.2

# Target: CaRvs167-3
# Assay: as above
# Experimental: as §1
row,Binder,SPOT peptide array binding signal intensity
1,B1,15.5
2,B4,1010

# Target: CaSho1
# Assay: as above
# Experimental: as §1
row,Binder,SPOT peptide array binding signal intensity
1,B1,38
2,B4,588

# Target: CaSla1-D1-D2
# Assay: as above
# Experimental: as §1
row,Binder,SPOT peptide array binding signal intensity
1,B1,24
2,B4,≤ 0

# Target: CaSla1-D3
# Assay: as above
# Experimental: as §1
row,Binder,SPOT peptide array binding signal intensity
1,B1,0.5
2,B4,45.5

# Target: ScAbp1
# Assay: as above
# Experimental: as §1
row,Binder,SPOT peptide array binding signal intensity
1,B1,25
2,B4,49

# Target: ScBbc1
# Assay: as above
# Experimental: as §1
row,Binder,SPOT peptide array binding signal intensity
1,B1,63.5
2,B4,1.25

# Target: ScBem1-D1
# Assay: as above
# Experimental: as §1
row,Binder,SPOT peptide array binding signal intensity
1,B1,10
2,B4,102

# Target: ScBzz1-D1
# Assay: as above
# Experimental: as §1
row,Binder,SPOT peptide array binding signal intensity
1,B1,33
2,B4,94

# Target: ScBzz1-D2
# Assay: as above
# Experimental: as §1
row,Binder,SPOT peptide array binding signal intensity
1,B1,18
2,B4,118

# Target: ScCyk3
# Assay: as above
# Experimental: as §1
row,Binder,SPOT peptide array binding signal intensity
1,B1,38
2,B4,89

# Target: ScFus1
# Assay: as above
# Experimental: as §1
row,Binder,SPOT peptide array binding signal intensity
1,B1,44
2,B4,1180

# Target: ScHof1
# Assay: as above
# Experimental: as §1
row,Binder,SPOT peptide array binding signal intensity
1,B1,≤ 0
2,B4,1

# Target: ScHse1
# Assay: as above
# Experimental: as §1
row,Binder,SPOT peptide array binding signal intensity
1,B1,281
2,B4,1930

# Target: ScLsb1
# Assay: as above
# Experimental: as §1
row,Binder,SPOT peptide array binding signal intensity
1,B1,4.75
2,B4,1.5

# Target: ScLsb2
# Assay: as above
# Experimental: as §1
row,Binder,SPOT peptide array binding signal intensity
1,B1,1
2,B4,9

# Target: ScLsb3
# Assay: as above
# Experimental: as §1
row,Binder,SPOT peptide array binding signal intensity
1,B1,115
2,B4,127

# Target: ScLsb4
# Assay: as above
# Experimental: as §1
row,Binder,SPOT peptide array binding signal intensity
1,B1,15
2,B4,4.5

# Target: ScMyo3
# Assay: as above
# Experimental: as §1
row,Binder,SPOT peptide array binding signal intensity
1,B1,1
2,B4,≤ 0

# Target: ScMyo5
# Assay: as above
# Experimental: as §1
row,Binder,SPOT peptide array binding signal intensity
1,B1,2
2,B4,6

# Target: ScNbp2
# Assay: as above
# Experimental: as §1
row,Binder,SPOT peptide array binding signal intensity
1,B1,93
2,B4,176

# Target: ScPex13
# Assay: as above
# Experimental: as §1
row,Binder,SPOT peptide array binding signal intensity
1,B1,6.75
2,B4,1.75

# Target: ScRvs167
# Assay: as above
# Experimental: as §1
row,Binder,SPOT peptide array binding signal intensity
1,B1,14
2,B4,20.3

# Target: ScSho1
# Assay: as above
# Experimental: as §1
row,Binder,SPOT peptide array binding signal intensity
1,B1,148
2,B4,1770

# Target: ScSla1-D1-D2
# Assay: as above
# Experimental: as §1
row,Binder,SPOT peptide array binding signal intensity
1,B1,240
2,B4,≤ 0

# Target: ScSla1-D3
# Assay: as above
# Experimental: as §1
row,Binder,SPOT peptide array binding signal intensity
1,B1,38.5
2,B4,5.75

# Target: SpAbp1-D1
# Assay: as above
# Experimental: as §1
row,Binder,SPOT peptide array binding signal intensity
1,B1,94
2,B4,198

# Target: SpBbc1
# Assay: as above
# Experimental: as §1
row,Binder,SPOT peptide array binding signal intensity
1,B1,5.75
2,B4,0.5

# Target: SpBzz1-D1
# Assay: as above
# Experimental: as §1
row,Binder,SPOT peptide array binding signal intensity
1,B1,253
2,B4,315

# Target: SpBzz1-D2
# Assay: as above
# Experimental: as §1
row,Binder,SPOT peptide array binding signal intensity
1,B1,≤ 0
2,B2,≤ 0
3,B4,≤ 0

# Target: SpCyk3
# Assay: as above
# Experimental: as §1
row,Binder,SPOT peptide array binding signal intensity
1,B1,1.5
2,B2,1.5
3,B4,10

# Target: SpHof1
# Assay: as above
# Experimental: as §1
row,Binder,SPOT peptide array binding signal intensity
1,B1,65.5
2,B2,93.5
3,B4,252

# Target: SpHof1-2
# Assay: as above
# Experimental: as §1
row,Binder,SPOT peptide array binding signal intensity
1,B1,5.5
2,B2,13
3,B4,24.2

# Target: SpHof1-3
# Assay: as above
# Experimental: as §1
row,Binder,SPOT peptide array binding signal intensity
1,B1,164
2,B2,203
3,B4,441

# Target: SpHse1
# Assay: as above
# Experimental: as §1
row,Binder,SPOT peptide array binding signal intensity
1,B1,93
2,B2,168
3,B4,1330

# Target: SpLsb1
# Assay: as above
# Experimental: as §1
row,Binder,SPOT peptide array binding signal intensity
1,B1,5
2,B2,7.75
3,B4,1.25

# Target: SpLsb4
# Assay: as above
# Experimental: as §1
row,Binder,SPOT peptide array binding signal intensity
1,B1,104
2,B2,59
3,B4,20

# Target: SpMyo1
# Assay: as above
# Experimental: as §1
row,Binder,SPOT peptide array binding signal intensity
1,B1,8
2,B2,6.75
3,B4,6.5

# Target: SpNbp2
# Assay: as above
# Experimental: as §1
row,Binder,SPOT peptide array binding signal intensity
1,B1,10.5
2,B2,91
3,B4,76

# Target: SpPex13
# Assay: as above
# Experimental: as §1
row,Binder,SPOT peptide array binding signal intensity
1,B1,1
2,B2,17
3,B4,16

# Target: SpRvs167
# Assay: as above
# Experimental: as §1
row,Binder,SPOT peptide array binding signal intensity
1,B1,11.8
2,B2,8.83
3,B4,13.7

# Target: SpSla1-D1-D2
# Assay: as above
# Experimental: as §1
row,Binder,SPOT peptide array binding signal intensity
1,B1,1
2,B2,3
3,B4,≤ 0

# Target: SpSla1-D3
# Assay: as above
# Experimental: as §1
row,Binder,SPOT peptide array binding signal intensity
1,B1,≤ 0
2,B2,10
3,B4,6
